The source of these data is PubChem BioAssay (NCI).

This is part of a sample that, as a whole, favours compounds with a hit. Of some 83,000 tested, about 20% had one in any assay.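 Note: values are percent growth. 100 is the growth of untreated cells, values between 100 and 0 indicate rising inhibition; between -100 and 0 indicates cell death.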 Values without a mark were called inactive. Active and inactive are the calls of the source. How the source made its calls: active means growth percent below 10; inactive means the rest.

What all share (assay): NCI-60 one-dose screen, 48 h (100 = growth as untreated, 0 = no growth, -100 = all killed)
Common to all, as to conditions: 10 µM unless noted

Assay [1] concerns NCI-H23 lung.
Assay [2] concerns NCI-H226 lung.
Assay [3] has as its system NCI-H322M lung.
Assay [4] deals with HOP-62 NSCLC.
Assay [5] concerns NCI-H460 lung.
Assay [6] has as its system HOP-92 NSCLC.
For assay [7], the system named is NCI-H522 lung.
Assay [8] relates to A549/ATCC NSCLC.
For assay [9], the system named is 786-0 renal.
In assay [10] the test system is COLO 205 colon.
Assay [11] has as its system DU-145 prostate.
The test system of assay [12] is MALME-3M melanoma.
For assay [13], the system named is MDA-MB-231 breast.
The subject of assay [14] is SF-268 CNS.
Assay [15] relates to SF-295 CNS.
Assay [16] deals with SF-539 CNS.
Assay [17] relates to UACC-257 melanoma.
Assay [18] relates to K-562 leukemia.
Assay [19] concerns RXF 393 renal.
For assay [20], the system named is M14 melanoma.

For the compound `COc1ccc(Br)c2c1C(=O)CC2`, the growth is 109% in [1]; 100% in assay [2]; 159% in assay [3]; 116% in assay [4]; 110% in assay [5]; 94.5% in [6]. Further, the growth in assay [7] was 43.1%; in assay [8], 122%; in [9], 113%; in [10], 114%; in assay [11], 127%; in assay [12], 113%. The growth is 106% in assay [13]; 91.3% in assay [14]; 111% in assay [15]; 106% in [16]; 119% in assay [17].

For the compound `O=CNCCc1ccccc1`, the growth is 102% in assay [1]; 98.9% in [2]; 106% in assay [3]; 90.8% in [4]; 111% in assay [5]; 88.5% in [6]. Besides, the growth is 104% in assay [7]; 96.8% in [8]; 102% in assay [9]; 103% in assay [10]; 89.9% in assay [18]; 130% in assay [12]. Also, the growth was 105% in assay [13]; 111% in assay [19]; 110% in assay [14]; 95.8% in [15]; 115% in [16]; 103% in [17]. The growth in [20] was 102%.

`CCOc1ccc(NC(=S)N2CCC(CCCC3CCN(C(=S)Nc4ccc(OCC)cc4)CC3)CC2)cc1`: the growth was 75.8% in assay [1]; 77.1% in assay [2]; 100% in assay [3]; 104% in [4]; 91.5% in [5]; 59.2% in assay [6]. Moreover, the growth in [7] was 77.7%; in assay [8], 83.3%; in assay [10], 110%; in assay [11] it was 95.9%; in assay [18], 61.5%; in assay [12], 80.1%. The growth in assay [13] is 92.4%; in assay [19], 110%; in assay [14], 83.1%; in assay [15] it was 84.6%; in assay [16], 106%; in assay [17], 83.1%. Also, the growth in assay [20] is 97.9%.

Turning to `O=C(c1cccc(C(=O)c2ccc3c4c(cccc24)C(=O)N(c2ccccc2)C3=O)c1)c1ccc2c3c(cccc13)C(=O)N(c1ccccc1)C2=O`, the growth in [1] is 82.6%; in assay [2], 78.6%; in [3], 113%; in [4], 101%; in [5], 104%; in [6], 85.5%. In addition, the growth in [7] was 85%; in assay [8], 103%; in assay [9], 106%; in assay [10], 102%; in [18], 89.8%; in assay [12] it was 101%. Besides, the growth in assay [13] is 91.1%; in [19] it was 102%; in assay [14], 97.2%; in [15], 103%; in [16] it was 98.7%; in assay [17], 92%. Also, the growth in assay [20] was 99.2%.

On to `O=C(NCCc1ccccc1)/C(=C\c1ccc(Cl)cc1Cl)NC(=O)c1ccccc1`, for which the growth in assay [1] is 91.2%; in [2], 101%; in [3], 101%; in assay [4], 98.7%; in [5], 97.1%; in assay [6], 80.5%. Besides, the growth was 90% in assay [7]; 101% in [8]; 107% in assay [9]; 92.9% in assay [10]; 122% in assay [18]; 79.4% in assay [12]. The growth was 90.8% in assay [13]; 92.8% in [19]; 95% in assay [14]; 99.5% in assay [15]; 94.1% in assay [16]; 96.6% in [17]. In [20], the growth is 96.4%.

Regarding `Cc1nc(C)c(C(=O)O)cc1C(=O)O`, the growth is 101% in assay [1]; 110% in [2]; 126% in [3]; 106% in assay [4]; 112% in assay [5]; 103% in assay [6]. The growth was 108% in assay [7]; 116% in assay [8]; 112% in [9]; 131% in assay [10]; 99.6% in assay [18]; 105% in assay [12]. Moreover, the growth in assay [13] was 108%; in [19], 117%; in [14], 116%; in assay [15], 118%; in [16], 95%; in assay [17], 111%. Besides, the growth in assay [20] is 114%.

With `Clc1ccc(C(SCc2ccccc2)SCc2ccccc2)cc1`, the growth in [1] is 86.1%; in assay [2] it was 86.3%; in assay [3] it was 111%; in assay [4], 92.1%; in assay [5], 98.3%; in [6], 83%. For the same compound, the growth was 80.5% in assay [7]; 97.6% in [8]; 111% in assay [9]; 90.1% in assay [10]; 92.7% in assay [18]; 75.8% in assay [12]. The growth is 99.9% in [13]; 88% in [19]; 91% in assay [14]; 102% in assay [15]; 97.2% in assay [16]; 88.2% in assay [17].

As for `CCCCn1cnc2c(=O)[nH]cnc21`, the growth is 106% in assay [1]; 107% in assay [2]; 104% in [3]; 105% in assay [4]; 119% in assay [5]; 89.3% in assay [6]. The growth in assay [7] was 98.6%; in assay [8], 107%; in [9] it was 105%; in assay [10] it was 111%; in assay [18], 97.7%; in assay [12], 158%. The growth in [13] is 98.4%; in assay [19] it was 118%; in [14], 110%; in assay [15], 100%; in assay [16] it was 104%; in assay [17], 121%. In addition, the growth in assay [20] is 103%.

With `CC(=O)C1C(=O)C(=O)N(c2cccc([N+](=O)[O-])c2)C1=O` (configuration not stated), the growth was 99% in assay [1]; 92.3% in assay [2]; 114% in assay [3]; 105% in [4]; 105% in assay [5]; 95.6% in assay [6]. Besides, the growth in [7] is 104%; in [8], 109%; in [9] it was 96.8%; in [10], 111%; in [18] it was 112%; in assay [12], 124%. Further, the growth in [13] was 107%; in [19], 110%; in [14], 109%; in assay [15], 107%; in assay [16] it was 108%; in assay [17], 97.4%. For the same compound, the growth in [20] was 104%.

Consider `C(=C\c1ccncc1)/c1ccncc1`, for which the growth was 98.7% in [1]; 96.4% in assay [2]; 90.8% in [3]; 101% in assay [4]; 107% in assay [5]; 87.9% in assay [6]. For the same compound, the growth in assay [7] is 5.51% (active); in assay [8], 96.5%; in assay [9] it was 107%; in assay [10] it was 115%; in assay [11], 145%; in assay [12] it was 87.1%. Also, the growth is 110% in assay [13]; 146% in assay [14]; 107% in [15]; 104% in assay [16]; 108% in assay [17]; 105% in assay [20].

Consider `CC(=O)OCC1OC(n2cnc3c(=S)nc(N)[nH]c32)C(OC(C)=O)C1OC(C)=O` (configuration not stated), for which the growth in assay [1] is 88.3%; in [2], 68.2%; in assay [3], 77.3%; in assay [4] it was 49.3%; in assay [5] it was 67.2%; in [6] it was 28.4%. Further, the growth was 83.5% in assay [7]; 105% in assay [8]; 66% in assay [9]; 120% in assay [10]; 53.1% in assay [11]; 84.4% in [12]. The growth in assay [13] was 63.5%; in assay [14] it was 76.8%; in assay [15], 40%; in assay [16], 85.7%; in assay [20] it was 37.6%.

With `O=C(NCc1ccccc1)/C(=C/c1ccccc1)NC(=O)c1ccccc1`, the growth is 104% in [1]; 98% in assay [2]; 104% in assay [3]; 104% in assay [4]; 103% in [5]; 85.8% in [6]. The growth was 90% in assay [7]; 85.4% in [8]; 112% in assay [9]; 110% in [10]; 111% in assay [11]; 92.6% in assay [13]. Also, the growth was 93.7% in assay [19]; 100% in assay [14]; 106% in assay [15]; 115% in assay [16]; 81.1% in assay [17]; 101% in assay [20].

Take `C/C(O)=C(/C=N\C(=S)Nc1ccc(S(=O)(=O)Nc2nccs2)cc1)C(=O)Nc1ccccc1C`: the growth was 94.6% in [1]; 73.2% in assay [2]; 99.7% in assay [3]; 96.1% in assay [4]; 102% in [5]; 87.5% in assay [6]. For the same compound, the growth in assay [7] was 91.6%; in assay [8], 92.6%; in [9] it was 96.7%; in [10], 104%; in [18], 93.7%; in assay [12], 108%. Moreover, the growth in assay [13] is 87%; in assay [19] it was 97.7%; in [14], 88.8%; in [15], 104%; in assay [16], 95.9%; in assay [17], 109%. In addition, in [20], the growth was 100%.

As to `C/C(O)=C(/C=N/C(=S)Nc1ccccc1)C(=O)Nc1ccccc1C`, the growth in assay [1] was 103%; in assay [2], 95.8%; in [3], 104%; in assay [4] it was 99.4%; in assay [5], 106%; in assay [6] it was 92.6%. Besides, the growth was 94.5% in [7]; 97.3% in assay [8]; 102% in assay [9]; 110% in [10]; 100% in assay [18]; 89.1% in assay [12]. Further, the growth in [13] is 99.7%; in [19], 104%; in assay [14], 97.9%; in assay [15], 105%; in assay [16] it was 101%; in assay [17], 91.2%. Moreover, in assay [20], the growth was 100%.

As for `Cc1cccc(C)c1NC(=S)/N=C\c1c(O)[nH]c(=O)[nH]c1=O`, the growth is 104% in assay [1]; 100% in assay [2]; 98.5% in assay [3]; 87.7% in [4]; 105% in [5]; 102% in assay [6]. The growth was 86.4% in assay [7]; 79.4% in assay [8]; 101% in assay [9]; 103% in assay [10]; 111% in assay [11]; 96.6% in [13]. Moreover, the growth was 108% in [19]; 98% in [14]; 97.9% in assay [15]; 112% in assay [16]; 81.8% in [17].

Take `NC(CSSCC(N)C(=O)O)C(=O)O` (configuration not stated): the growth is 20.2% in assay [1]; -9.33% (active) in assay [2]; 36.6% in assay [3]; 15.7% in assay [4]; 42.5% in assay [5]; 17.3% in assay [6]. In addition, the growth in assay [7] is -6.34% (active); in assay [8], 36.7%; in assay [10], -19.2% (active); in assay [11], 36%; in [18], 13.8%; in [12] it was 4.18% (active). The growth in assay [13] was 2.86% (active); in assay [19], -37.9% (active); in [14], 28.1%; in [15], 11%; in assay [16] it was -36.8% (active); in assay [17], 5.8% (active). Moreover, in [20], the growth was 2.4% (active).

On to `CCOC(=O)/C(C#N)=C\c1c[nH]c2ccccc12`, for which the growth was 86.5% in [1]; 79.8% in assay [2]; 110% in assay [3]; 80.7% in assay [4]; 109% in assay [5]; 81.6% in [6]. Also, the growth was 70.4% in assay [7]; 105% in assay [8]; 114% in [9]; 98.7% in [10]; 111% in [11]; 116% in [12]. In addition, the growth in assay [13] was 80.9%; in assay [14], 101%; in [15] it was 107%; in assay [16] it was 103%; in assay [17], 105%.
